Bioassay records deposited in PubChem by several laboratories.
S1P2 ag = S1P2 receptor agonists, primary screen, cell-based | Sphingosine 1-phosphate receptor 2 (Homo sapiens), O95136 | S1P2-expressing cell line, agonist reporter read-out | activation, % at 4.5 µM | 97,000 tested, 0.46% active | AID 729, 2007; in the data active means activation above about 16%;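 further: 0% = vehicle low control and 100% = maximal reference agonist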
GALR2 antag = GALR2 antagonists in receptor-expressing cells, primary screen | antagonist mode | inhibition, % at 4 µM | Galanin receptor type 2 (Homo sapiens), O43603 | AID 828, 2007 | 140,000 tested, 0.39% active; in the data active means inhibition above about 27%;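 further: cells stimulated with galanin 1-16 at roughly its EC80; 0% = agonist challenge control and 100% = basal control without agonist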
Target sequence (O43603 whole entry, looked up): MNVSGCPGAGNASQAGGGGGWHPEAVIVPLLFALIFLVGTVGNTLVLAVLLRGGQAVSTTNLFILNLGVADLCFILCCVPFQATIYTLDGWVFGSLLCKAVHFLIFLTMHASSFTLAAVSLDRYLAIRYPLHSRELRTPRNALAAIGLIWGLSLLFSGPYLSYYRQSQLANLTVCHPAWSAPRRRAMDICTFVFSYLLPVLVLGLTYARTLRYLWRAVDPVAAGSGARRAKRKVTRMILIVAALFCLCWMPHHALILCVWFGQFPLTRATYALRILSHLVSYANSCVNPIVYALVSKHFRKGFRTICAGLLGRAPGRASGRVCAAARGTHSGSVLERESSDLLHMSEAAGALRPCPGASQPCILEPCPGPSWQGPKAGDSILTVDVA
PostGolgi yeast = phenotypic screen on post-Golgi transport, primary screen; post-Golgi transport phenotypic cell assay; inhibition, % at 10 µM; 98,000 tested, 0.9% active;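 further: yeast cells grown in 1536-well plates; yeast grown about 18 h at 30C before absorbance read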
S1P2 antag = human S1P2 receptor antagonists, primary screen, cell-based | cell-based S1P2 antagonist assay, inhibition at 5 uM | Sphingosine 1-phosphate receptor 2 (Homo sapiens), O95136 | inhibition, % at 5 µM | 97,000 tested, 0.21% active; in the data active means inhibition above about 45%;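 further: CRE beta-lactamase reporter cells expressing human S1P2 stimulated with S1P; 0% = agonist at EC80 alone and 100% = agonist plus reference antagonist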
GALR2 agonist = GALR2 receptor agonists, primary screen, cell-based. Galanin receptor type 2 (Homo sapiens), O43603. GALR2-expressing cells, agonist activation read-out. activation, % (test concentration not listed). 140,000 tested, 0.48% active. AID 803, 2007; in the data active means activation above about 5%, passing the limit was not always enough;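 further: 0% = vehicle buffer wells and 100% = reference agonist at full effect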
PostGolgi ctrl = growth inhibition of yeast control strain, primary screen, counter-screen for post-Golgi transport modulator project; efflux-deficient yeast background strain, growth absorbance A615, 16 h; inhibition, % at 10 µM; 98,000 tested, 5% active; AID 738, 2007
Starred values were filed as active, the others as inactive; / = no result shown. Shown is part of a subset that was picked to be rich in hits. Unless noted, no stated cut-off is given here; in the data, active means inhibition above about 30%; inactive means the rest.

SMILES	S1P2 ag	GALR2 antag	PostGolgi yeast	S1P2 antag	GALR2 agonist	PostGolgi ctrl
COC(=O)c1[nH]c2ccc(F)cc2c1NC(=O)CCN1CCN(C(=O)c2ccco2)CC1	-3.1	-5.7	0.0	2.0	0.1	31.8*
O=S(=O)(c1ccc2c(c1)OCCO2)N(Cc1ccc(F)cc1)Cc1nnc(-c2cccs2)o1	-2.3	-8.0	-4.2	13.9	-1.1	34.9*
Cc1cc(OC(=O)c2ccc(Cl)cc2Cl)nc(C)n1	-4.5	7.5	5.5	-23.3	-2.8	-2.6
Cn1c(CSCc2ccccc2)n[nH]c1=S	/	0.3	/	/	-3.6	/
C/C(N)=C(/C#N)C(=O)CSc1nc2cc(Cl)ccc2s1	-4.1	-14.1	-12.3	9.1	-1.2	44.3*
CCC(C)[C@H](NC(=O)NCc1cccc(OC)c1)C(=O)O (some centres not stated)	-8.1	2.4	-13.4	25.0	-2.0	-0.7
Cc1cc(NC(=O)CCC(=O)N(CCC(C)C)CC(=O)NCC2CCCO2)no1 (configuration not stated)	-2.0	-1.4	-0.3	-6.7	-2.2	38.3*
N#C/C(=C/c1ccc(-c2ccc(S(N)(=O)=O)cc2)o1)C(=O)Nc1ccccc1	/	-2.6	/	/	0.5	/
Cc1ccc(/C=N/n2c(COc3ccccc3)n[nH]c2=S)s1	-5.4	4.8	0.5	10.6	-1.4	9.4
CC(=O)N(/N=C1\Sc2ccccc2C1=O)c1ccccc1C	-1.7	3.6	6.9	-21.7	0.2	32.7*
CCOc1cc(/C=N/n2cnnc2)ccc1OC(=O)c1cccc([N+](=O)[O-])c1	-1.2	-1.7	2.6	-5.8	-0.8	36.4*
CCC(C)NC(=O)COC(=O)c1oc2ccccc2c1CSc1ccc(Cl)cc1 (configuration not stated)	/	15.5	/	/	1.8	/
Cc1cc(C)c(S(C)(=O)=O)c(Sc2ccc(Cl)cc2)n1	-5.7	-0.4	15.5	7.3	-3.6	31.0*
CS(=O)(=O)N1CCN(c2ccccc2NC(=O)c2cccc3ccccc23)CC1	-3.2	3.8	/	-12.0	-1.2	/
CCOc1cc(CNn2cn[nH]c2=S)cc(Cl)c1OCc1ccccc1F	/	-4.5	/	/	1.1	/
CCOC(=O)Nc1ccc2c(c1)N(C(=O)CCN1CCN3CCCC3C1)c1ccccc1CC2 (configuration not stated)	-3.9	21.1	-10.8	2.1	-1.4	5.5
Cc1ccc(/C=N\NC(=O)C2CN(S(=O)(=O)c3ccccc3)CCN2S(=O)(=O)c2ccccc2)cc1 (configuration not stated)	/	4.7	/	/	-0.3	/
O=C(CN(C(=O)CSc1nc2ccccc2o1)c1ccccc1)NC1CCCCC1	-7.2	-5.1	3.5	19.7	-3.0	10.9
Cc1ccc2cc(C)c(SCC#N)nc2c1	-4.6	-2.1	30.7*	21.3	0.1	15.9
N#Cc1c(C(F)(F)F)cc(-c2ccco2)nc1SCc1ccncc1	-9.1	14.4	-0.2	-3.5	1.5	48.7*
COCc1cc(Sc2ccc(Br)cc2)nc(-c2ccccc2)n1	-1.9	-2.6	-2.6	-5.4	-3.0	10.9
Cc1ccc(N(CC(=O)N/N=C/c2cc(C)n(-c3ccccc3C)c2C)S(C)(=O)=O)cc1	/	2.3	/	/	0.0	/
O=C(NC1CCCCC1)N1CCSC1=Nc1ccccc1	-8.5	2.5	5.3	3.8	-2.0	49.8*
Cc1ccc(/C(O)=C2\C(=O)C(=O)N(Cc3cccnc3)C2c2ccccc2[N+](=O)[O-])cc1 (configuration not stated)	/	23.1	/	/	-2.2	/
Cc1cccc(NC(=S)N/N=C/c2ccc([N+](=O)[O-])s2)c1	-4.3	3.4	43.6*	1.8	-4.3	96.0*
SMILES	S1P2 ag	GALR2 antag	PostGolgi yeast	S1P2 antag	GALR2 agonist	PostGolgi ctrl
CCC(C(=O)OCC(=O)Nc1c(Cl)cccc1Cl)c1ccccc1 (configuration not stated)	/	1.4	/	/	-1.6	/
CCOC(=O)C1C(=O)C=C(c2cccs2)CC1c1ccccc1 (configuration not stated)	/	-25.3	/	/	-0.4	/
c1ccc(N2N=C(c3cccs3)CC2c2ccco2)cc1 (configuration not stated)	46.9*	-0.1	3.1	-49.4	56.9*	26.8
Nc1c(C(=O)c2ccccc2)sc2c1c(=O)[nH]c(=O)n2-c1ccccc1	/	-12.5	/	/	2.6	/
Cc1c(NC(=S)NC(=O)c2cc3ccccc3o2)c(=O)n(-c2ccccc2)n1C	/	3.6	/	/	-1.1	/
CCn1c(SCC(=O)OC)nnc1C1CCCCC1	-6.9	0.3	5.7	-3.2	-2.3	18.1
Cc1cc(C(=O)CN(Cc2ccc(F)cc2)S(=O)(=O)c2ccc3c(c2)OCCO3)c(C)n1C	-5.7	2.1	19.8	4.7	-0.2	5.2
O=C(C(NS(=O)(=O)c1cccs1)c1ccccc1)N1CCN(c2ccccc2)CC1 (configuration not stated)	-9.2	-2.3	5.8	8.3	-0.8	5.8
COc1ccc(OC)c(NS(=O)(=O)c2ccc(NC(=O)c3ccc(NS(C)(=O)=O)cc3)cc2)c1	/	-8.4	/	/	-0.8	/
Cc1cccc(C)c1NC(=O)CNc1ccccc1	-2.9	-13.4	2.9	16.8	-2.3	37.4*
CCOC(=O)c1sc2nc(CC(=O)OC)nc(NCc3ccc(F)cc3)c2c1C	-2.3	13.6	-19.2	-5.1	-0.4	-3.6
Cc1cc(C(=O)CN2C(=O)c3ccccc3C2=O)c(C)n1Cc1cccs1	26.9*	-6.5	/	-2.6	-0.6	/
O=C(Nc1ccc(Nc2ccccc2)cc1)c1ccc(Br)o1	-1.8	8.0	-1.6	-8.6	-3.8	16.7
CCCCCn1c(CN2CCN(c3cccc(Cl)c3)CC2)nc2c1c(=O)[nH]c(=O)n2C	0.2	2.7	1.7	6.3	-0.7	44.8*
CC(=O)c1ccc(NC2=C(N3CCOCC3)C(=O)c3ccccc3C2=O)cc1	-2.2	-3.6	1.4	-14.0	-4.0	34.2*
Cc1ccccc1OCC(=O)N1N=C(C(F)(F)F)CC1(O)C(C)(C)C (configuration not stated)	-14.8	10.8	/	-8.1	-2.4	/
CCOC(=O)Cn1cc(C=O)c2ccccc21	-6.0	3.6	42.1*	-10.3	-1.8	0.8
O=C(NC1CCCCC1)C(c1ccco1)N(Cc1cccnc1)C(=O)C1COc2ccccc2O1 (configuration not stated)	-3.5	0.0	6.8	5.1	-0.8	30.1*
CCOC(=O)c1c(-c2ccccc2)nc2cc(C)ccn12	-1.1	-3.6	-9.4	-32.8	-1.4	14.5
CC(C)CNC(=O)/C=C/c1cccs1	/	-0.5	/	/	-1.9	/
Cc1onc(-c2ccccc2)c1C(=O)N1CCCN(C(=O)c2c(-c3ccccc3)noc2C)CC1	-0.6	-13.2	-0.5	18.4	0.5	8.2
CN(CCO)c1c2c(nc3cc(-c4cccc(F)c4)nn13)CCCC2	4.5	20.3	-4.2	-15.5	0.6	47.1*
